# Over roughly 39,000 sequences, “fluorescence intensity (a.u.)” has its median near 4,300; the highest 2% begin near 39,000. The entries come from a sample that favours the highest values as a whole.
# Molecular target: T1, OsSMF1 (Oryza sativa, UniProt Q6ZLB0 1-436)
# T1 sequence: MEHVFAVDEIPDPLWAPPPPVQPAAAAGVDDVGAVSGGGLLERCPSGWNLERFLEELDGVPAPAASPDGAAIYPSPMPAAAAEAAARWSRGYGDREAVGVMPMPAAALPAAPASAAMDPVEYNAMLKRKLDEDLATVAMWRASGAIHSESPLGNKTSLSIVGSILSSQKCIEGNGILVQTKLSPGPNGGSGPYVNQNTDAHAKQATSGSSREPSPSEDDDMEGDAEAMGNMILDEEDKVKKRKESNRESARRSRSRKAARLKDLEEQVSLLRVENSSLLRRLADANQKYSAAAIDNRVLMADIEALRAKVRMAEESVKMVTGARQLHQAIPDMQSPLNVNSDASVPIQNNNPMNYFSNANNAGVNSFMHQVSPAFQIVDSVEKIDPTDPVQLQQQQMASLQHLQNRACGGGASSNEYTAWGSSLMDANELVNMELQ
# Assay: protein-binding microarray (RPBM); PBS, 2% BSA, 51.3 ng/ul salmon testes DNA, 50 uM zinc acetate, 200 nM TF, 25 C, 1 h; high values mean tight binding
# Conditions: protein: recombinant; tags: N-terminal polyhistidine and DsRed monomer fusion (pET32a); chain copies: 2; label: CyDye5-dUTP incorporated in the synthesized complementary strand; 3' TTTTT single-stranded linker to array surface; dsDNA, one strand shown
# In short: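 Binding signal here means per-feature fluorescence intensity in arbitrary units. The values were read on an Axon 4000B scanner after a custom Agilent array, double-stranded by primer extension with Cy5-dUTP, was incubated with 200 nM protein at 25 °C for 1 h in PBS with 2% BSA, salmon testes DNA and 50 µM zinc acetate, then washed. The proteins were transcription factors with an N-terminal polyhistidine tag and DsRed, expressed in E. coli BL21-CodonPlus and purified on Ni–NTA.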
row,Sequence,binding signal
1,TAAAGTAAACTCGATCTCTTTCCGAGAAGTGTATTATTTTCGGAGTCACCTAGTGCAG,41400 fluorescence intensity (a.u.)
2,AGATCTGCACAACCATAACGGCTAAAGAGGAGATACCAAACGGAGTCACCTAGTGCAG,65500 fluorescence intensity (a.u.)
3,AAGAAGAAGACGACGACGTGGCGAGCCAAGTAGCAGCAAACGGAGTCACCTAGTGCAG,3620 fluorescence intensity (a.u.)
4,ATTTCAATGTCAAGATGAGAAGGGAATTTAAGAGCCTGCACGGAGTCACCTAGTGCAG,22800 fluorescence intensity (a.u.)
5,GCAGGCTGAATAAAACTGTATTGTCATCGATGATATTGGTCGGAGTCACCTAGTGCAG,5020 fluorescence intensity (a.u.)
6,GACCAAACCTCCAATTAACAAGGTAGTTTAACACACATCACGGAGTCACCTAGTGCAG,16100 fluorescence intensity (a.u.)
7,ACCTGTGGACTTGCACGGTAACGTAGCACAATCTTCAAAGCGGAGTCACCTAGTGCAG,3810 fluorescence intensity (a.u.)
8,TGCGATTTTAGACGATTATCGTGCGATTATCACGGTTATCCGGAGTCACCTAGTGCAG,3360 fluorescence intensity (a.u.)
9,TTTCCTTGGAGAATCCAGATCAGCTTCCTAATCACCCTCACGGAGTCACCTAGTGCAG,4040 fluorescence intensity (a.u.)
10,TCTTTCTGCACTTTCTCTGAACGTGGATAAGACATAACCGCGGAGTCACCTAGTGCAG,8130 fluorescence intensity (a.u.)
11,TTATTGCAAAATAGAAGGATGACGCCACGACGGCCGCTGCCGGAGTCACCTAGTGCAG,3330 fluorescence intensity (a.u.)
12,ATAAGGGCCAGCATGTACGTGACAGTGCCATTCGGGCCCACGGAGTCACCTAGTGCAG,4850 fluorescence intensity (a.u.)
13,GCTCCCTCAGCCGTGGCACGTGTTCACAAGCCGTGACCAGCGGAGTCACCTAGTGCAG,4570 fluorescence intensity (a.u.)
14,AGTAGCAAAACCTGTTTGTAGAGGAAATTATTATAGTGTTCGGAGTCACCTAGTGCAG,53700 fluorescence intensity (a.u.)
15,AACCCTAAGACTAGAGGCGGGCTGGAGCGTGGAGGCGGGACGGAGTCACCTAGTGCAG,3240 fluorescence intensity (a.u.)
16,TTTATGATAACTTTGAGTCATATCATTTTGGTAAGTCCTACGGAGTCACCTAGTGCAG,3140 fluorescence intensity (a.u.)
17,GCCGCCGCCGCCGGAGAAGATGATGGTGCCGCTGGATCCGCGGAGTCACCTAGTGCAG,43500 fluorescence intensity (a.u.)
18,GTAGAATTATAAAATATATTGTGTACACAATAGGTTTATGCGGAGTCACCTAGTGCAG,3330 fluorescence intensity (a.u.)
19,CAGGTGTGTCCATTGAATTGAATTGAATTGAAACTATTGACGGAGTCACCTAGTGCAG,60900 fluorescence intensity (a.u.)
20,AGCTAGAACGCACAGACTTTAGGCTTTAGGTACGATGATGCGGAGTCACCTAGTGCAG,43300 fluorescence intensity (a.u.)
21,TTGTCGTCCACGCCGCCATCTCCTTGGTCATCCGCAACAACGGAGTCACCTAGTGCAG,3430 fluorescence intensity (a.u.)

row,Sequence,binding signal
1,GCAAAATGTCAGGCCGACACAACCCGTCATACTCTTCATGCGGAGTCACCTAGTGCAG,3480 fluorescence intensity (a.u.)
2,TAAAGCTTTTATGAATGAATAGCCTCGCTGGCAAGTGGGCCGGAGTCACCTAGTGCAG,3560 fluorescence intensity (a.u.)
3,TTTTATCACATCGTTTTAATTTCAACCAAACTTTCAATTTCGGAGTCACCTAGTGCAG,32600 fluorescence intensity (a.u.)
4,TGTGTTCTGCAATGCATAATTGCACCAGTTCTAGTACCTGCGGAGTCACCTAGTGCAG,45300 fluorescence intensity (a.u.)
5,GCTGTCCTGCTCGTCGGCCTCCACGCGCGCTCATCGGCCTCGGAGTCACCTAGTGCAG,3240 fluorescence intensity (a.u.)
6,TTGGAAGTTTATGTGTGTAGAAAAGTTTTGATGTAATGAACGGAGTCACCTAGTGCAG,44400 fluorescence intensity (a.u.)
7,TGTTAGTTTTGCATGCACAGAGATGATTAGGCAGTAGCAACGGAGTCACCTAGTGCAG,3940 fluorescence intensity (a.u.)
8,ATACATAGCCATATATAAAATTAATGTGATAACATATTCTCGGAGTCACCTAGTGCAG,3660 fluorescence intensity (a.u.)
9,TATTTTGGAGCGGACGAAGTAATAATATAGTACACGTCGGCGGAGTCACCTAGTGCAG,5310 fluorescence intensity (a.u.)
10,CTTCAAGAAGGTTACGCTGACAGAACGGCGACAACGTCCGCGGAGTCACCTAGTGCAG,3220 fluorescence intensity (a.u.)
11,CGCACTCAGCTTGTTCCTCTAACTGTACACAGTGGTACTTCGGAGTCACCTAGTGCAG,26500 fluorescence intensity (a.u.)
12,CAGTAAGCTAGCAAACAAACACACAAGAATATTTGTGATCCGGAGTCACCTAGTGCAG,39900 fluorescence intensity (a.u.)
13,GAAACTTTCCTACGCACAAACTTTCAACTTTTACGTCACACGGAGTCACCTAGTGCAG,3340 fluorescence intensity (a.u.)
14,AATAGGAAATAAACATTACTGAGAAAAGGGCTCATGTTGGCGGAGTCACCTAGTGCAG,29300 fluorescence intensity (a.u.)
15,TTCAAGTCCAACCTCGGCCACATGCTCCGCCTCCGCCTCGCGGAGTCACCTAGTGCAG,3780 fluorescence intensity (a.u.)
16,AGAAAGCAACATGCTGTCCCGGTGGCACATCCGATTAGTACGGAGTCACCTAGTGCAG,3680 fluorescence intensity (a.u.)
17,AAAGGCACAGCAGGATGAAGATCTTGAAATGTTTCTTTGGCGGAGTCACCTAGTGCAG,6510 fluorescence intensity (a.u.)
18,GCCGGCGTCGCCGTCGGGGATGCACCTCGGCGCGTCCGTCCGGAGTCACCTAGTGCAG,3550 fluorescence intensity (a.u.)
19,TTGAATTGCCATTACAAGCAGAAACTGGGTAGCCCAGCAGCGGAGTCACCTAGTGCAG,14600 fluorescence intensity (a.u.)
20,ATATACATATACATATATATACACACACACGTATACATAGCGGAGTCACCTAGTGCAG,4840 fluorescence intensity (a.u.)
21,TCCGTATGAAATAGTGTCTCCGTCAGATTGGGGAAGCGGGCGGAGTCACCTAGTGCAG,3200 fluorescence intensity (a.u.)

# — paper PMC7819943, “Rice protein-binding microarrays: a tool to detect cis-acting elements near promoter regions in rice”
